According to PubChem BioAssay AID540263 (National Center for Advancing Translational Sciences (NCATS), 2011):
Among all 340,000 compounds or so, about 100 (0.029%) were called active. Roughly 8% stayed inconclusive and do not appear here. This is one part of a sample in which actives are shown more often than they occur. The call rests on the fitted dose curve.

Molecular target: Importin subunit beta-1 (Homo sapiens) (UniProt Q14974)
Experiment: qHTS Assay for Inhibitors of Rango (Ran-regulated importin-beta cargo) - Importin beta complex formation;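 further: 0% = DMSO wells and 100% = buffer wells lacking importin beta; nearly all actives have a fitted effect of over 15% in size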
Settings: Rango CFP/YFP FRET sensor + importin beta, 45 min; series mostly up to 92.2 µM; inhibition of complex formation: at the top concentration
Excerpt: NIH Molecular Libraries Probe Production Centers Network [MLPCN] NIH Chemical Genomics Center [NCGC] MLPCN Grant: R03 MH090808-01A1 Assay Submitter (PI): Petr Kalab NCGC Assay Overview: The small GTPase Ran regulates transport of macromolecules between the nucleus and the cytoplasm (nuclear transport) and has important functions in mitotic spindle assembly, nuclear envelope (NE) formation and nuclear pore complex (NPC) assembly. RanGTP gradient is thought to promote spindle assembly by providing a spatial clue to microtubule nucleation and Aurora A activation. Because the localized release and binding of importin alpha cargo relays this spatial clue to SAFs, inhibitors of the Rango - importin beta complex can then be used in further understanding their role in cell cycle specifically in mitosis progression. […] Activation of Aurora A has been linked to different types of cancer and a number of Aurora kinase inhibitors are being developed as potential canter therapeutics therefore, identified inhibitors of this complex could be developed into potential anti-mitotic probes for cancer treatment. Purified recombinant proteins Rango and importin beta were provided by the assay submitter. The assay used a fluorescence resonance energy transfer (FRET) Rango biosensor that contains the IBB of human snurportin 1 flanked by yellow fluorescent protein (EYFP) at the amino terminus and cerulean CFP10 at the carboxy terminus. […] Inhibitors will therefore be identified based on the ability to interfere with the FRET signal decrease. DMSO treated and no importin beta (buffer only) wells were used as negative and positive controls respectively. FRET readings were obtained at two time points. FRET reading prior to importin beta addition (pre-read) were used flag potential compound interference; FRET reading after importin beta addition (post-read) were used to identify inhibitors using the FRET ratio parameter.
NCGC Assay Protocol Summary: Two and a half uL/well of Rango-buffer solution (50 nM Rango, 1x PBS, 1mM DTT, 0.02% Tween-20, 0.1% BSA final concentrations) was dispensed into 1536-well assay plates (Greiner, solid black medium-binding plates) with Aurora Discovery BioRAPTR Flying Reagent Dispenser (FRD; Beckton-Dickenson). Compound solution (23 nL) was transferred to the assay plate using Kalypsys pin tool equipped with a 1536-pin tool and incubated at room temperature for 5 min followed by a FRET pre-read using the PerkinElmer Envision plate reader. Two and a half uL/well of Importin beta - buffer solution (0.125 microM importin beta, 1x PBS, 1mM DTT, 0.02% Tween-20, 0.1% BSA final concentrations) were then added and incubated at room temperature giving a final reaction volume of 5uL. After 45min FRET post-read was obtained via the Envision plate reader using the same optics and settings as the pre-read (CFP/YFP optimized dual optical module D450/D505; excitation mirror CFP 430/24 nm; and emission filters CFP 486/10 nm and YFP 530/10 nm).

Chain of Importin subunit beta-1 (Homo sapiens) (Q14974 whole entry, looked up): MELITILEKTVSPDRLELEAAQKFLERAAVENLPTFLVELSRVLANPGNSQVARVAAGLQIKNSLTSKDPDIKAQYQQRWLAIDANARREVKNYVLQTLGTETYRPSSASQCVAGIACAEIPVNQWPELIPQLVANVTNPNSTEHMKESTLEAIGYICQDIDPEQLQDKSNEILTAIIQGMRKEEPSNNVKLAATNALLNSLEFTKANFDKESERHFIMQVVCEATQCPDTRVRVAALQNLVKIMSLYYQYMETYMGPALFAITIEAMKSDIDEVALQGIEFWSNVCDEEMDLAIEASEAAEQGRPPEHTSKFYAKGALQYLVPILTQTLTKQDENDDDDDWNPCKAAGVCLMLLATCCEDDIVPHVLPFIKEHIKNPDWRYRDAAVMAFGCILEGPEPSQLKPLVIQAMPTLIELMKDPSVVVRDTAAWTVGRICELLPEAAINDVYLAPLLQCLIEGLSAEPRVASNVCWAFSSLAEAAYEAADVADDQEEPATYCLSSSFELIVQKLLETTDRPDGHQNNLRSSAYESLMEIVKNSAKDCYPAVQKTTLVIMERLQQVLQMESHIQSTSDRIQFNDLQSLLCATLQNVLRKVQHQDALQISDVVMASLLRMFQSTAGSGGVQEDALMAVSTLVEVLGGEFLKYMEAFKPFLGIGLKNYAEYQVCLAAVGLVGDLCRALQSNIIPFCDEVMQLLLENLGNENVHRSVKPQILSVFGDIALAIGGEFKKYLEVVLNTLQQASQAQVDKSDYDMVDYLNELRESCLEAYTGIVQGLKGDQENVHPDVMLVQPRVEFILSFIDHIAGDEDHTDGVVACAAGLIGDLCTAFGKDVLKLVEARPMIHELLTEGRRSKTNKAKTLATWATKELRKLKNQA

Inhibition of complex formation, inactive:
CC(C)=CCc1ccc(O)c(=O)cc1C(C)C -0.975%
O=C(Nc1ccc2ccccc2c1[N+](=O)[O-])c1ccccc1 3.45%
COc1ccc(Cl)cc1C=CC=NNC(=O)c1ccncc1 4.63%
CC(C)(C)OC(=O)N1CCC(C(=O)Nc2cccc(C(=O)NCCc3ccccc3)c2)CC1 1.14%
COC1=CC(=O)OC(C)(c2ccccc2)C1 (centres undefined) -1.43%
Cc1ccc(Nc2c(O)nc[nH]c2=O)cc1C -7.42%
CCCN(CC(=O)Nc1ccccc1C)C(=O)c1ccc(OCC(=O)N2CCOCC2)c(OCC)c1 -0.312%
COc1ccc(-c2ccc3c(c2)[C@@H]2C[C@H](N(C)S(=O)(=O)c4ccccc4)[C@H]([C@H](C)O)C(=O)N2CC3)cc1 -1.31%
CC1(C)N=C(N)NC(Nc2ccc(Cl)cc2)=N1 2.24%
CN(C(=O)c1cccc(NC(=O)Cc2ccc(NC(=O)C3CCN(C(=O)C4CCCCC4)CC3)cc2)c1)C1CCC1 -2.04%
CC(C)(C)c1nnc2sc(SCC(O)=C(C#N)c3nc4ccccc4[nH]3)nn2c1=O 0.14%
Cc1ccc(S(=O)(=O)N2CCN(C(=O)c3cc(S(=O)(=O)N4CCOCC4)ccc3F)CC2)cc1 -3.27%
Cc1nn(-c2ncccn2)c2c1C(=O)CC(C)(C)C2Br (centres undefined) -3.68%
CCN(CC(=O)Nc1c(F)cccc1F)C(=O)Cc1cccs1 -5.32%
NC(=O)c1ccc(N2CCCC2)nc1 0.637%
COc1cc2[nH]c(O)c(C=O)c2cc1OC -0.216%
CC/C(=C\c1ccc(Cl)cc1)c1ccncc1 0.876%
COc1ccc(Cl)cc1C=CC=Nc1ccc(S(N)(=O)=O)cc1 -2.29%
COc1ccc(CCNC(=O)c2ccc(NC(=O)CC3SC(N4CCCCC4)=NC3=O)cc2)cc1OC (centres undefined) -3.12%
CSCCC(NC(=O)COc1ccccc1)C(=O)N1CCN(c2cccc(C(F)(F)F)c2)CC1 (centres undefined) 4.24%
CCCCN1CC(COc2ccccc2)Oc2cccc(F)c2S1(=O)=O (centres undefined) 2.87%
O=C(NN=Cc1ccccc1)c1ccccc1 -2.28%
O=C(Nc1c(Br)cc2c(c1Br)Cc1cc([N+](=O)[O-])ccc1-2)C(Cl)Cl -0.563%
CC(=O)OC1CCC2C3CCC4=C(CC(F)C(=O)C4)C3CCC12C (centres undefined) -1.03%
O=[N+]([O-])c1ccc(COc2ccccc2CN2CCOCC2)cc1 3.71%
COc1cccc(CC(=NO)c2cccc(OC)c2)c1 -0.088%
NC(=O)C1(Nc2ccc(-c3ccccc3)cc2)CCCC1 0.958%
O=C(O)C(=Cc1ccccc1[N+](=O)[O-])c1ccccc1 -0.207%
CCOC(=O)c1ccccc1NC(=O)CSc1nc2c(sc(=S)n2CC)c(=O)[nH]1 0.302%
O=C(CCCCCCCC(=O)N1CCCCC1)N1CCCCC1 -2.28%
Nc1cc2c(cc1Br)-c1ccc(F)cc1C2=O -2.11%
O=C1NC(c2ccccc2)Cc2ccncc21 (centres undefined) 0.404%
Cc1ccc(OCCNC(=O)c2cccc(S(=O)(=O)N3CCN(Cc4ccccc4)CC3)c2)cc1 3.25%
O=C1CC(c2ccccc2)C(c2ccccc2)=NN1 (centres undefined) -1.44%
Nc1ccc2c(c1)C(=Cc1cccnc1)c1ccccc1-2 -0.161%
Oc1ccc(-c2nc3ccccc3nc2-c2ccc(O)cc2O)c(O)c1 1.75%
O=C(Nc1ccccc1)Oc1cccc2cccnc12 -0.849%
O=[N+]([O-])c1ccc(NS(=O)(=O)c2ccccc2)c(Cl)c1 -1.29%
O=C(Cc1ccc(Cl)cc1)c1ccccc1 3.5%
O=C1C(=O)N(c2ccccc2)C(c2ccccc2)C1c1ccccc1 (centres undefined) 2.65%
Cc1cc([N+](=O)[O-])ccc1NS(=O)(=O)c1ccccc1 2.79%
O=C(c1ccc2c(c1)C(=O)N(Cc1ccncc1)C2=O)N1CCN(S(=O)(=O)c2ccc(OC(F)(F)F)cc2)CC1 5.12%
O=S(=O)(Cc1ccc(Cl)cc1Cl)c1ccc(Cl)cc1 -2.04%
Cc1c(NS(=O)(=O)c2cccc(C(=O)Nc3ccc(SC(F)F)cc3)c2)c(=O)n(-c2ccccc2)n1C -1.93%
C[n+]1cccc(C(=O)O)c1 8.24%
CCCCN(C(=O)c1cccc(N2C(=O)c3ccccc3C2=O)c1)c1c(N)n(CCCC)c(=O)[nH]c1=O -5.63%
CSCCC(NS(=O)(=O)c1ccc(C)cc1)C(=O)N(C)CC(=O)Nc1ccccc1Br (centres undefined) -2.58%
COc1ccccc1NC(=O)N(O)C1(C#N)CCCCC1 6.65%
O=C(Nc1c[nH]c(=O)[nH]c1=O)OCc1ccccc1 -3.52%
COc1cc2c(cc1OC)C(Cc1cc(OC)c(OC)cc1[N+](=O)[O-])=NCC2 -4.04%
CN(O)C(=S)c1ccccc1 0.436%
Cc1ccc(S(=O)(=O)c2cc3c(=O)n4cccc(C)c4nc3n(CCc3ccccc3)c2=N)cc1C -0.419%
O=C1OC(Oc2ccc(Br)cc2)(c2ccccc2)c2ccccc21 (centres undefined) 4.41%
N#CC1(Nc2ccc(-c3ccc(Cl)cc3)cc2)CCCC1 -0.935%
